Each sequence was assayed against T1, POU2 (OCT2 POU domain) (human, UniProt P09086 175-386) (assay: EMSA-SELEX-seq; no BOB1; 20 mM Tris-HCl pH 7.6, 140 mM NaCl, 10% glycerol, 0.5 mM EDTA, 0.05% Triton X-100, 0.1 mg/mL BSA, 0.1 mg/mL poly(dI-dC), 5 mM DTT, room temperature, 20 min; high values mean tight binding). Conditions: protein: recombinant; dsDNA, one strand shown.
T1 sequence: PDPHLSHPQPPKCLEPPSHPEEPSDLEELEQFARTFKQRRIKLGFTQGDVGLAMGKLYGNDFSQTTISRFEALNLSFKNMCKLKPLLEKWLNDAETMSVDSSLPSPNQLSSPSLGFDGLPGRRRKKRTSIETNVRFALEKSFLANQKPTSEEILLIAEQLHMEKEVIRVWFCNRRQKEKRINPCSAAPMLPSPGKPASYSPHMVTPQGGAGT
In short: (§1)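 Tagged POU-domain proteins were expressed in E. coli BL21, purified under denaturing conditions and renatured. Then 30 ng was mixed with 300 ng of a PCR-amplified double-stranded random 35-nt library, with or without 28 ng coactivator protein, in 20 μL Tris–HCl pH 7.6 binding buffer for 20 min at RT. Complex bands were cut from native 6% PAGE, eluted and PCR-amplified over four rounds, then Illumina-sequenced. Binding preference is the percentage of sequenced 8-mers matching a motif pattern.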

Sequence | binding signal
ATAAAAAG | 0.114 % of ANNNNAAN 8-mers
AGCGCAAC | 0.0104 % of ANNNNAAN 8-mers
AGGGCAAA | 0.0466 % of ANNNNAAN 8-mers
ACGTTAAA | 0.0506 % of ANNNNAAN 8-mers
AAACCAAG | 0.0161 % of ANNNNAAN 8-mers
ATCTTAAC | 0.0449 % of ANNNNAAN 8-mers
ACCGCAAA | 0.0167 % of ANNNNAAN 8-mers
AGGGTAAG | 0.0541 % of ANNNNAAN 8-mers
AAGTTAAT | 0.178 % of ANNNNAAN 8-mers
ACAAGAAG | 0.0316 % of ANNNNAAN 8-mers
AATTTAAT | 0.333 % of ANNNNAAN 8-mers
ATCCTAAA | 0.0328 % of ANNNNAAN 8-mers
ATACCAAG | 0.0334 % of ANNNNAAN 8-mers
AACTAAAA | 0.0478 % of ANNNNAAN 8-mers
AGCTAAAC | 0.0236 % of ANNNNAAN 8-mers
ATTTCAAT | 0.268 % of ANNNNAAN 8-mers
AAGTAAAA | 0.0967 % of ANNNNAAN 8-mers
ATCCTAAT | 0.0944 % of ANNNNAAN 8-mers
AGGCTAAA | 0.0414 % of ANNNNAAN 8-mers
ATCATAAG | 0.0581 % of ANNNNAAN 8-mers

The sequences below were run against POU1 (OCT1 POU domain);BOB1 (OBF1, OCA-B) (human;human, UniProt P14859;Q16633 260-458;1-256, |) (assay: EMSA-SELEX-seq; with BOB1 (ternary complex band); 20 mM Tris-HCl pH 7.6, 140 mM NaCl, 10% glycerol, 0.5 mM EDTA, 0.05% Triton X-100, 0.1 mg/mL BSA, 0.1 mg/mL poly(dI-dC), 5 mM DTT, room temperature, 20 min; high values mean tight binding). Conditions: protein: recombinant;recombinant; copies: 1;1; dsDNA, one strand shown.
In short: as §1

Sequence | binding signal
AGATTAAC | 0.0414 % of ANNNNAAN 8-mers
AAAAAAAT | 0.152 % of ANNNNAAN 8-mers
AGCCTAAG | 0.0219 % of ANNNNAAN 8-mers
AAATTAAA | 0.213 % of ANNNNAAN 8-mers
AACACAAC | 0.014 % of ANNNNAAN 8-mers
ATAACAAA | 0.1 % of ANNNNAAN 8-mers
ATATTAAG | 0.0882 % of ANNNNAAN 8-mers
ACACAAAA | 0.0644 % of ANNNNAAN 8-mers
ATAGGAAT | 0.0898 % of ANNNNAAN 8-mers
AGTACAAT | 0.0386 % of ANNNNAAN 8-mers
AGGTTAAA | 0.0578 % of ANNNNAAN 8-mers
ACTAGAAG | 0.03 % of ANNNNAAN 8-mers
AGTTGAAT | 0.0667 % of ANNNNAAN 8-mers
ACCATAAA | 0.0304 % of ANNNNAAN 8-mers
AGGCCAAG | 0.0312 % of ANNNNAAN 8-mers
ATCACAAA | 0.0539 % of ANNNNAAN 8-mers
AACCAAAG | 0.0539 % of ANNNNAAN 8-mers
ACCGGAAT | 0.0398 % of ANNNNAAN 8-mers
AATGGAAC | 0.0449 % of ANNNNAAN 8-mers
ATAAAAAG | 0.0925 % of ANNNNAAN 8-mers

Sequence | binding signal
AGCGCAAC | 0.0125 % of ANNNNAAN 8-mers
AGGGCAAA | 0.0675 % of ANNNNAAN 8-mers
ACGTTAAA | 0.0371 % of ANNNNAAN 8-mers
AAACCAAG | 0.0293 % of ANNNNAAN 8-mers
ATCTTAAC | 0.0402 % of ANNNNAAN 8-mers
ACCGCAAA | 0.018 % of ANNNNAAN 8-mers
AGGGTAAG | 0.0531 % of ANNNNAAN 8-mers
AAGTTAAT | 0.102 % of ANNNNAAN 8-mers
ACAAGAAG | 0.0273 % of ANNNNAAN 8-mers
AATTTAAT | 0.182 % of ANNNNAAN 8-mers
ATCCTAAA | 0.0285 % of ANNNNAAN 8-mers
ATACCAAG | 0.0238 % of ANNNNAAN 8-mers
AACTAAAA | 0.0386 % of ANNNNAAN 8-mers
AGCTAAAC | 0.0265 % of ANNNNAAN 8-mers
ATTTCAAT | 0.174 % of ANNNNAAN 8-mers
AAGTAAAA | 0.132 % of ANNNNAAN 8-mers
ATCCTAAT | 0.0499 % of ANNNNAAN 8-mers
AGGCTAAA | 0.0363 % of ANNNNAAN 8-mers
ATCATAAG | 0.0379 % of ANNNNAAN 8-mers

— publication PMC10812921, “Transcriptional Coactivator BOB1 (OBF1, OCA-B) Modulates the Specificity of DNA Recognition by the POU-Domain Factors OCT1 and OCT2 in a Monomeric Configuration”
